Sampled rows, rich in hits. Any-hit rate of the full collection: about 0.82%.
RTF Ca sens act = increases calcium sensitivity of human cardiac regulated thin filaments | P19429+P45379 | AID 493008 | IANBD-labeled TnC RTF fluorescence at EC20 calcium; 0% EC20 calcium, 100% full calcium | 340,000 tested, 0.24% active | activation, % at 7.2 µM;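 active means activation above the mean over all tested compounds plus 3 SD, cut at about 30% in these data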;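 further: rise in fluorescence read as greater calcium sensitivity of cardiac thin filaments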
eLon inh = inhibitors of E. coli Lon protease; 360,000 tested, 0.42% active; purified E. coli Lon protease, fluorescence polarization; P0A9M0; inhibition, % at 7.94 µM; AID 602123; in the data active means inhibition above about 13%, passing the limit was not always enough
Target sequence (P0A9M0 whole entry, looked up): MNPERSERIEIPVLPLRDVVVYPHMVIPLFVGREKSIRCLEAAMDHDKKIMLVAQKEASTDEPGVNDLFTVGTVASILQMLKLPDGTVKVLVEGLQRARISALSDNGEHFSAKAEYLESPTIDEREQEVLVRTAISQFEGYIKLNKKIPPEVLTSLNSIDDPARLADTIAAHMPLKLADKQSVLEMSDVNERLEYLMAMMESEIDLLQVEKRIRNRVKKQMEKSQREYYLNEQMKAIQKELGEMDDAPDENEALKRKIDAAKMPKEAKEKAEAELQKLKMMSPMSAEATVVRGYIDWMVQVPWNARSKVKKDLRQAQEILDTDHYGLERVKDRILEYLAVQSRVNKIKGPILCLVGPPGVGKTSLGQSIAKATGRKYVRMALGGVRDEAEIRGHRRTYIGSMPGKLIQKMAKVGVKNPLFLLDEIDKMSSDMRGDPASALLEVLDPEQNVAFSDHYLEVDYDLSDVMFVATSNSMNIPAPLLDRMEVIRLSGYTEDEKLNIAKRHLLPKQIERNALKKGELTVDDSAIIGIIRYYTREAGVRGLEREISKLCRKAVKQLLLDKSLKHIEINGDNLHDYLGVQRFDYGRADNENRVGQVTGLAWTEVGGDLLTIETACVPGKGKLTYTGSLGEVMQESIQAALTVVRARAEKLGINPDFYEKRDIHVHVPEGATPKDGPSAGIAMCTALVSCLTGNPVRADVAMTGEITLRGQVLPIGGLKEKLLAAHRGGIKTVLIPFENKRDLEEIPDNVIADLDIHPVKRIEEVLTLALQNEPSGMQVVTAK
LANA DNA inh = KSHV C-LANA DNA binding inhibition; MBP-C-LANA/FAM-LBS DNA binding, fluorescence polarization; inhibition, % at 9 µM; 340,000 tested, 0.078% active;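 active means highest replicate inhibition at or above 60% at 9 µM, even if other replicates fall short; inactive means all replicates below 60% inhibition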
Keap1 Nrf2 FP = Keap1-Nrf2 (human) interaction inhibition | Keap1 Kelch-Nrf2 peptide fluorescence polarization, 1536-well | 340,000 tested, 0.15% active | inhibition, % at 9.4 µM | Q14145; in the data active means inhibition above about 12%;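 further: human Keap1 Kelch domain with fluorescein labeled Nrf2 9mer peptide probe; higher means more block of Keap1 binding to Nrf2 peptide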
Cardiac RTF inh = cardiac RTF calcium desensitization | P19429+P45379 | IANBD-labeled cardiac RTF, Ca2+ fluorescence | inhibition, % at 7.15 µM | 340,000 tested, 0.12% active | AID 493244;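 active means inhibition above the mean inhibition of all tested compounds plus 3 SD, cut at about 17% in these data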;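 further: assay run at fixed EC70 calcium of 1.6 mM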
Large screens that a line does not name were inactive.

CCOC(=O)Cn1c(=O)c(-c2ccccc2N)nc2ccccc21	none
CN=Cc1nc(-c2ccccc2)oc1O	none
COc1ccc(CN2CCSc3sccc3C2=O)cc1	none
COc1ccc(N(C(=O)c2cnccn2)C(C(=O)NCc2ccccc2)c2ccc(O)cc2)cc1 (stereo not given)	none
NC(=O)c1c(N)sc2c1CCCCC2	RTF Ca sens act 30
N#CC1=C(N)OC2=C(CC/C2=C\c2ccccc2Cl)C1c1ccccc1Cl (stereo not given)	RTF Ca sens act 37.7
COc1ccc(OC)c(-c2oc3ccccc3c(=O)c2O)c1	none
CCN(CC)c1ccc(/C=C(/C#N)C(=O)NC(C)C)o1	RTF Ca sens act 71.5
CC1=NN(C(N)=S)C(=O)C1N=Nc1ccccc1C (stereo not given)	none
Cc1cc(NC(=O)CSc2nnc(-c3ccncc3)n2Cc2ccccc2)n(-c2ccccc2)n1	none
CN(C)c1ccc(/C=C(/C#N)C(=O)Nc2nc3c(s2)CCN(Cc2ccccc2)C3)cc1	RTF Ca sens act 51.2
Cc1ccc(N=C2NC(=O)/C(=C/c3cn(C)c4ccccc34)S2)cc1C	RTF Ca sens act 69
CCN1C(=O)/C(=C/c2ccc(N3CCCC3)cc2)NC1=S	RTF Ca sens act 151
COc1cc(/C=C(\C#N)c2nc3ccccc3o2)ccc1O	RTF Ca sens act 50.4
CCOc1ccc(NC(=O)/C(C#N)=C\c2ccc(N3CCCC3)c(C)c2)cc1	RTF Ca sens act 72
CC(C)(C)c1cc(OC(=O)C2CCCC2)ccc1O	none
CC1(C(=O)NS(=O)(=O)c2ccc(Cl)cc2)CCN1C(=O)c1ccc(C2CCCCC2)cc1 (stereo not given)	none (no result: RTF Ca sens act, LANA DNA inh, Keap1 Nrf2 FP, Cardiac RTF inh)
O=C(CCCN1C(=O)/C(=C/c2ccco2)SC1=S)Nc1cccc(C(=O)O)c1	none
CC(C)[C@H]1COCCS(=O)(=O)N1Cc1ccccc1-c1ccccc1	none
CC(C)(C)c1ccc(CC(=O)N2CCC2(C)C(=O)N2CCCCC2)cc1 (stereo not given)	none (no result: RTF Ca sens act, LANA DNA inh, Keap1 Nrf2 FP, Cardiac RTF inh)
CCOC(=O)C1=C[C@@H](C(C)C)N(S(=O)(=O)c2ccc(C)cc2)[C@H]1c1ccccc1F	none (no result: RTF Ca sens act, LANA DNA inh, Keap1 Nrf2 FP, Cardiac RTF inh)
COc1cc(/C=C2\NC(=S)N(C)C2=O)ccc1O	none
O=C(Nc1ccccc1N1CCCC1)c1ccc([N+](=O)[O-])o1	none
Cc1ccc2c(c1)c1c(n2CC(O)CNC(CO)(CO)CO)CCCC1 (stereo not given)	none
O=C1Nc2ccccc2O/C1=C\c1ccccc1Br	none
Cc1cccc[n+]1CC(=O)N1c2ccccc2Sc2ccccc21	none
N#CC1=C(N)C(C#N)(C#N)[C@H](c2ccoc2)[C@H]2CN(Cc3ccccc3)CC=C12	RTF Ca sens act 31
COc1ccc(-n2nc3c(N4CCC(C(=O)N5CCC(C)CC5)CC4)nnc(C)c3c2C)cc1	RTF Ca sens act 32
Cc1ccc(C(=O)COC(=O)C2CCC2)cc1	RTF Ca sens act 62.9
Cc1ccc(S(=O)(=O)N2CC(O)C[C@H]2C(=O)OCC(=O)c2ccccc2)cc1 (stereo not given in full)	none
O=C(c1ccc(F)c(S(=O)(=O)N2CCOCC2)c1)N1CCN(c2ncccn2)CC1	none
CCn1c(O)c(/C=N/N=C/c2ccccc2)c2ccc(C3=NNC(=O)CC3)cc21	RTF Ca sens act 36
CC(=O)c1ccccc1OCC(=O)Nc1cccc(S(=O)(=O)N2CCCC2)c1	none
CC(C)NC(=O)/C(C#N)=C\c1ccc(N(C)C)o1	RTF Ca sens act 63.6
CC1=NOC(=O)/C1=C\c1ccc(-c2ccccc2Br)o1	none
COc1cc(/C=C/C(=O)CC(=O)/C=C/c2ccc(O)c(OC)c2)ccc1O	RTF Ca sens act 56.9
O=C(CSc1ccc(C(F)(F)F)cc1[N+](=O)[O-])Nc1ccccc1	eLon inh 36.7
Oc1cccc(Nc2c3ccccc3nc3ccccc23)c1	none
NC(=O)c1c(NC(=O)c2ccccc2)sc2c1CCN(Cc1ccccc1)C2	RTF Ca sens act 49
Cc1ccc(C2C(C#N)=C(N)SC(N)=C2C#N)cc1	RTF Ca sens act 41
CCOc1ccc2nc3cc(NCc4ccc(OC)cc4)ccc3c(N)c2c1	RTF Ca sens act 76
Cc1nn(-c2ccccc2)c2nc(-c3ccco3)cc(C(=O)O)c12	none
CC(C)N1CCCC(C)(C(=O)Nc2ccccc2)C1 (stereo not given)	none (no result: RTF Ca sens act, LANA DNA inh, Keap1 Nrf2 FP, Cardiac RTF inh)
COc1cccc(/C=C2\Oc3cc(OCC(=O)N4CCC[C@H]4C(=O)O)ccc3C2=O)c1	none
CCN(CC)c1ccc(/C=C(/C#N)c2nc3ccc(C)cc3[nH]2)c(OC(C)C)c1	RTF Ca sens act 174
CCCCCn1nc(-c2ccccc2)c2nc3ccccc3nc21	LANA DNA inh 93.7
O=c1oc2c(O)c(O)cc3c(=O)oc4c(O)c(O)cc1c4c23	LANA DNA inh 127, Cardiac RTF inh 102
COc1ccccc1/C=C/CN1CCC(n2nccc2NC(=O)CCc2ccccc2)CC1	none
COc1ccc(Nc2cccccc2=O)cc1	none
O=C(NCCS(=O)(=O)N1CCN(c2cccc(Cl)c2)CC1)c1ccco1	none
CCN1C(=O)/C(=C/C=C2\N(CC)c3cc(S(=O)(=O)N(C)C)ccc3N2c2ccccc2)SC1=S	RTF Ca sens act 166.2
CCN(CC)c1ccc(/C=C(/C#N)C(=O)NCc2ccccc2)o1	RTF Ca sens act 110.6
Cc1cccc(-n2c(C)cc(C=C3C(=O)c4ccccc4C3=O)c2C)c1	RTF Ca sens act 62
O=C(/C=C/c1ccco1)NC(=S)Nc1ccc(C(=O)O)cc1	LANA DNA inh 62
COc1ccc(/C=C2\Oc3cc(OCC(=O)N4CCC[C@H]4C(=O)O)ccc3C2=O)c(OC)c1	RTF Ca sens act 30.4
COc1cccc(-c2ccc3c(c2)O[C@@H](CN(C)Cc2cncnc2)[C@@H](C)CN([C@H](C)CO)S3(=O)=O)c1	none (no result: RTF Ca sens act, LANA DNA inh, Keap1 Nrf2 FP, Cardiac RTF inh)
O=C(NC1CCCC1)C1c2ccccc2OCC(=O)N1CCCN1CCOCC1 (stereo not given)	none (no result: RTF Ca sens act, LANA DNA inh, Keap1 Nrf2 FP, Cardiac RTF inh)
COc1ccc(NC(C)C(=O)Nc2cccc(S(=O)(=O)N3CCOCC3)c2)cc1OC (stereo not given)	none
CCOc1ccc(NC(=O)CCC(=O)NNC(=O)c2cccc([N+](=O)[O-])c2)cc1	none

Compound activity: PubChem BioAssay, several laboratories
